Results published in the antibiotic and cytotoxicity screens of Wong et al. (2023).
Screen size: about 39,000 compounds; about 1,500 (3.8%) were called active. The full list was thinned out, with actives kept by preference.

Tested on: HSkMC (human skeletal muscle cells)
Assay: cytotoxicity call (relative viability < 0.9)
Conditions: 10 µM

Q: For C[C@H](CO)N1C[C@H](C)[C@@H](CN(C)Cc2ccc(Cl)c(Cl)c2)OCCCC[C@H](C)Oc2ccc(NC(=O)Nc3ccc4c(c3)OCO4)cc2C1=O, which cytotoxicity call is on record?
A: The cytotoxicity call was “active”.

Q: Which cytotoxicity call does the source give for O=C(C[C@@H]1CC[C@@H]2[C@H](COC[C@H](O)CN2S(=O)(=O)c2ccccc2)O1)NCc1ccncn1 here?
A: Its cytotoxicity call is “inactive”.

Q: With COc1ccc(-c2oc3cc(O[C@@H]4O[C@@H](C)[C@H](O)[C@@H](O)[C@H]4O)cc(O)c3c(=O)c2O[C@@H]2O[C@H](CO)[C@@H](O)[C@H](O)[C@H]2O)cc1 as the compound, how does the cytotoxicity call read?
A: Its cytotoxicity call is “inactive”.

Q: How did the cytotoxicity call turn out when C[C@@H]1CN([C@@H](C)CO)C(=O)c2cccc(NC(=O)Nc3cccc4ccccc34)c2O[C@H]1CN(C)C(=O)Nc1cccc2ccccc12 was run?
A: The cytotoxicity call was “inactive”.

Q: C[C@@H]1CN([C@H](C)CO)C(=O)Cc2cc(NC(=O)Nc3ccc(C(F)(F)F)cc3)ccc2O[C@@H]1CN(C)Cc1ccc2c(c1)OCO2 was tested. Which cytotoxicity call did it give?
A: The cytotoxicity call was “active”.

Q: How did the cytotoxicity call turn out when C[C@@H]1CN([C@H](C)CO)C(=O)c2cc(NS(=O)(=O)c3ccccc3)ccc2O[C@@H]1CN(C)S(=O)(=O)c1cccs1 was run?
A: Its cytotoxicity call is “inactive”.

Q: How did the cytotoxicity call turn out when C[C@@H]1CCCCO[C@H](CN(C)Cc2ccccc2)[C@@H](C)CN([C@@H](C)CO)C(=O)c2cc(NC(=O)Nc3cccc4ccccc34)ccc2O1 was run?
A: Its cytotoxicity call is “active”.

Q: With COc1ccc(CN(C)C[C@H]2OCCCC[C@H](C)Oc3ccc(NS(=O)(=O)c4cccs4)cc3C(=O)N([C@@H](C)CO)C[C@@H]2C)cc1 as the compound, how does the cytotoxicity call read?
A: The cytotoxicity call was “inactive”.

Q: Which cytotoxicity call does the source give for Cc1cc(Oc2ccnc3cc(Cl)ccc23)ccc1Cl here?
A: Its cytotoxicity call is “inactive”.

Q: Which cytotoxicity call does the source give for C[C@H]1CN([C@@H](C)CO)C(=O)c2cc(NS(=O)(=O)c3cn(C)cn3)ccc2O[C@H]1CN(C)S(C)(=O)=O here?
A: The cytotoxicity call was “inactive”.

Q: Which cytotoxicity call does the source give for COc1ccccc1C#Cc1cnc2c(c1)C(=O)N([C@@H](C)CO)C[C@@H](C)[C@H](CN(C)S(=O)(=O)c1cn(C)cn1)O2 here?
A: Its cytotoxicity call is “inactive”.

Q: For CCC(=O)Nc1ccc2c(c1)OC[C@@H](C)N(C(=O)CN1CCOCC1)C[C@@H](C)[C@@H](OC)CN(C)C2=O, which cytotoxicity call is on record?
A: Its cytotoxicity call is “inactive”.

Q: Which cytotoxicity call does the source give for C[C@@H]1CN([C@@H](C)CO)C(=O)c2cccc(NC(=O)Nc3ccccc3)c2O[C@H]1CN(C)Cc1ccc(Cl)c(Cl)c1 here?
A: Its cytotoxicity call is “inactive”.

Q: COc1ccc(CCN(C)CCCOc2ccc(S(=O)(=O)c3[nH]c4ccccc4c3C(C)C)cc2)cc1OC was tested. Which cytotoxicity call did it give?
A: The cytotoxicity call was “active”.

Q: For CN1CCC2(CC1)CN(C(=O)CNC(N)=O)CCCN2C, which cytotoxicity call is on record?
A: Its cytotoxicity call is “inactive”.

Q: COc1ccccc1C#Cc1ccc2c(c1)O[C@H](CN(C)Cc1ccncc1)[C@H](C)CN([C@H](C)CO)S2(=O)=O was tested. Which cytotoxicity call did it give?
A: The cytotoxicity call was “inactive”.

Q: How did the cytotoxicity call turn out when CC=Cc1ccc2n(c1=O)C[C@H]1[C@H](CO)[C@@H](C(=O)NCCc3cn(C)cn3)[C@@H]2N1C(=O)C1CC1 was run?
A: The cytotoxicity call was “inactive”.

Q: For COCC#Cc1cnc2c(c1)C(=O)N([C@H](C)CO)C[C@H](C)[C@H](CN(C)C(=O)Nc1ccc(OC)cc1)O2, which cytotoxicity call is on record?
A: The cytotoxicity call was “inactive”.

Q: How did the cytotoxicity call turn out when C[C@@H]1CN([C@H](C)CO)C(=O)c2c(c3ccccc3n2C)-c2ccccc2CO[C@@H]1CN(C)Cc1cccc(C(F)(F)F)c1 was run?
A: Its cytotoxicity call is “inactive”.

Q: COc1ccc(CC(N)C(=O)NC2C(CO)OC(n3cnc4c(N(C)C)ncnc43)C2O)cc1.Cl.Cl (centres undefined) was tested. Which cytotoxicity call did it give?
A: Its cytotoxicity call is “active”.

Q: Which cytotoxicity call does the source give for O=C(CCC(=O)N1CCOCC1)Nc1c(F)c(F)nc(N2CCOCC2)c1F here?
A: Its cytotoxicity call is “inactive”.

Q: How did the cytotoxicity call turn out when C[C@@H]1CN([C@H](C)CO)S(=O)(=O)c2ccc(C3=CCCC3)cc2O[C@H]1CN(C)S(=O)(=O)c1ccc(F)cc1 was run?
A: The cytotoxicity call was “inactive”.

Q: C[C@@H]1CCCCO[C@H](CN(C)Cc2ccc3c(c2)OCO3)[C@H](C)CN([C@@H](C)CO)C(=O)c2cc(NC(=O)Nc3cccc4ccccc34)ccc2O1 was tested. Which cytotoxicity call did it give?
A: The cytotoxicity call was “active”.
